Screening data deposited in PubChem by National Center for Advancing Translational Sciences (NCATS).
USP2a block: qHTS Assay for Inhibitors of Ubiquitin-specific Protease USP2a Using CHOP2 as the Reporter | Ubiquitin carboxyl-terminal hydrolase 2 (Homo sapiens), O75604 | 330,000 compounds, 0.01% hits | USP2 core, Ub-CHOP2 coupled fluorogenic reporter, 485/531 | Potency, µM (top dose mostly 38.3 µM), usual class: inhibitors
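Cell-free coupled assay: 10nM USP2 core preincubated 30min RT with compound in Tris-HCl pH 8.0/CaCl2/CHAPS buffer, then 25nM Ub-CHOP2 and 25nM reporter substrate; fluorescence (Ex 485/Em 531) read after 60min RT, normalized to NEM inhibition, concentration-response curves fitted.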
D1 antag: Antagonist of Human D 1 Dopamine Receptor: qHTS. D(1A) dopamine receptor (Homo sapiens), P21728. HEK293 TREx D1 cells, calcium flux, dopamine EC80; hits give low values. activity change, negative = inhibition, % at 10 µM. 360,000 compounds, 3.2% hits; in the data active = activity change below about -30%
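Cells carrying a force-coupled, tetracycline-inducible human D1 receptor report calcium flux. Each well gets a 10 s baseline, compound with 180 s monitoring, then an EC80 dopamine stimulus with a second 180 s kinetic read.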
D1 agonist: Allosteric Agonists of the Human D1 Dopamine Receptor: qHTS | HEK293 T-REx D1 cells, calcium flux, agonist mode | 360,000 compounds, 1% hits | activation, % at 2 µM; in the data active = activation above about 30%
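Tetracycline-induced HEK293 TREx D1 cells, force-coupled to calcium signalling, were dye-loaded with a no-wash calcium kit. Compound was pin-added after a 10 s baseline. Fluorescence was read kinetically at 1 cycle/s for 180 s, with calcium rises flagged as agonism.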
D1 potentiator: Potentiators of Human D1 Dopamine Receptor: qHTS; potentiation, % at 10 µM; D(1A) dopamine receptor (Homo sapiens), P21728; HEK293 TREx D1 cells, calcium flux, dopamine EC20 potentiation; 360,000 compounds, 0.036% hits; in the data active = potentiation above about 30%
Eya2 phos inh: qHTS Assay for Inhibitors of the Phosphatase Activity of Eya2; Potency, µM (titrated, usually from 76.9 µM), hits mostly inhibitors; AID 488837, 2010; Protein phosphatase EYA2 (Homo sapiens), O00167; recombinant Eya2, OMFP fluorescence dephosphorylation (OMFP is methylfluorescein phosphate); 330,000 compounds, 0.006% hits
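Eya2 protein (added as 0.2 uM solution) was preincubated with compound for 10 min at ambient temperature in 50 mM HEPES pH 7.5, 50 mM NaCl, 5 uM MgCl2, 0.05% BSA, 1 mM DTT. OMFP (added at 50 uM) then reacted 10 min; fluorescence read at 485/525 nm.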
GALK inh: qHTS Assay for Inhibitors of Human Galactokinase (GALK); P51570; Purified GALK, Kinase-Glo residual ATP luminescence; Potency, µM (top dose mostly 57.5 µM), actives largely listed as inhibitors; 270,000 compounds, 0.007% hits; AID 1868, 2009
Target sequence (P51570 whole entry, looked up): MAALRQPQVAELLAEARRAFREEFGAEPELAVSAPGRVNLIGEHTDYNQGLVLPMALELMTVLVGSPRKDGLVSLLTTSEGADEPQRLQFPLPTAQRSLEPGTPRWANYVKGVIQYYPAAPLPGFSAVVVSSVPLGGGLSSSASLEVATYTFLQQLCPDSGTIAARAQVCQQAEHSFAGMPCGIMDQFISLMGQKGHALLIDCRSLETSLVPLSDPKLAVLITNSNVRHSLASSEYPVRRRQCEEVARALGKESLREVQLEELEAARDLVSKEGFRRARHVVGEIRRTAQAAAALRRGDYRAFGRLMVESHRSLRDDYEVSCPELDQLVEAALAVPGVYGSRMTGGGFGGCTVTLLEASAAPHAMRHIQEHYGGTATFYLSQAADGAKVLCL
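Compounds were pin-transferred into ATP buffer (35 uM final), then GALK plus galactose (5 nM, 100 uM final) was added. After 1 h at room temperature, Kinase-Glo Plus was added and luminescence read after 10 min.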
Hits are given with their value; - = inactive; ? = inconclusive; . = not tested or not shown. Compounds with a hit are over-represented: about 3.9% of the library has one in this group of screens. Unless noted, calls come from the whole dose curve; as a rule, active = well fitted inhibition curve with a large enough effect; inconclusive = small, poorly fitted or top-dose-only effect, or effect the other way; inactive = flat fitted curve, though single readings scatter.

SMILES | USP2a block | D1 antag | D1 agonist | D1 potentiator | Eya2 phos inh | GALK inh
C[C@]12CC[C@H](O)C[C@@H]1CC[C@@H]1[C@@H]2CC[C@@]2(C)[C@H]1CCC(=O)[C@]21CCCO1 | - | . | . | . | - | .
Cc1ccc(NC(=O)CCN2C(=O)NC3(CCCC3)C2=O)cc1 | - | - | - | - | - | .
Cc1cn2c(=O)cc(COC(=O)c3cccc(NC(=O)c4ccccc4C)c3)nc2s1 | . | -59 | - | - | . | .
CC(=O)N1CCc2nc3sc(C(=O)c4ccc(F)cc4)c(N)c3c(C(F)(F)F)c2C1 | . | - | 61.2 | - | . | .
Cc1cccc(CSCc2ccc(C(=O)NCCc3ccccc3)o2)c1 | . | -79.3 | - | - | . | .
COc1cccc(-n2c(=O)c3c(C)c(C(=O)N(C)C)sc3n(CC(=O)Nc3ccc(C)cc3Cl)c2=O)c1 | . | - | - | - | . | .
CCn1nc(C)cc1C(=O)OCC(=O)c1ccc(Cl)cc1 | - | -63 | - | - | - | -
O=c1c2cc(-c3ccccc3)sc2ncn1/N=C/c1ccco1 | - | -33.0 | - | - | - | -
Cc1ccc(NS(=O)(=O)c2c(C)nc3sccn3c2=O)c(Cl)c1 | . | - | - | - | . | .
O=C(NCC(c1ccc(Cl)cc1)N1CCCCC1)c1ccc(F)cc1 (configuration not stated) | . | - | - | - | . | .
CN(CC(=O)Nc1cccc(C(F)(F)F)c1)S(=O)(=O)c1ccc2[nH]c3c(c2c1)CCCC3 | . | - | - | - | . | .
CC(NC(=O)c1cc(-c2ccncc2)nc2ccc(Cl)cc12)C1CCCO1 (configuration not stated) | - | - | - | - | - | -
COc1cccc(-n2c(=O)c3c(C)c(C(=O)N(C)C)sc3n(Cc3ccc(F)cc3Cl)c2=O)c1 | . | -31 | - | - | . | .
CCOc1ccc(S(=O)(=O)Nc2nc3ccccc3nc2-n2ccc(=NC(=O)c3ccccc3C)cc2)cc1 | - | - | 61.5 | - | - | -
CCOC(=O)C1CCN(C(=O)CCn2c(=O)[nH]c3ccsc3c2=O)CC1 | - | -37.0 | - | - | - | -
COc1ccccc1C(=O)N1CCC(C(=O)c2ccc(F)cc2)CC1 | - | -32 | - | - | - | -
OC(CNC1CCCC1)COc1c(F)cc(Br)cc1F (configuration not stated) | - | - | - | - | - | -
CCCCn1cc2c(c1-c1ccc(Br)cc1)c(=O)n(C)c(=O)n2C | . | - | - | - | . | .
CN(C)/C=N/c1sc2c(c1C#N)CC(C)(C)NC2(C)C | - | -45 | - | - | - | -
CCN1c2ccccc2-c2nc(SCC(=O)Nc3cc(F)ccc3F)ncc2S1(=O)=O | . | - | - | - | . | .
O=C(O)CCCNS(=O)(=O)c1cccs1 | - | -58.3 | - | - | - | -
COc1ccc(CN(C(=O)c2ccc(OCC(C)C)cc2)C2CCS(=O)(=O)C2)cc1 (configuration not stated) | . | - | - | - | . | .
COc1ccc2[nH]c3c(=O)n(CCCCC(=O)N4CCC(C(N)=O)CC4)c(=S)[nH]c3c2c1 | - | -35.6 | - | - | - | -
CCOC(=O)/C(C#N)=C/C=C1\C=Cc2ccccc2N1CC | - | - | - | - | - | -
O=C(Nc1ccc(F)cc1)c1ncn(-c2ccccc2)n1 | . | - | - | - | . | .
SMILES | USP2a block | D1 antag | D1 agonist | D1 potentiator | Eya2 phos inh | GALK inh
Cc1ccccc1-c1noc(-c2ccccc2C(=O)NCc2ccco2)n1 | - | - | - | - | ? | -
CC1Cc2cc(-c3csc(NC(=O)Cc4cccs4)n3)ccc2N1S(C)(=O)=O (configuration not stated) | - | -42 | - | - | - | -
COc1ccc(Cl)cc1NC(=O)c1cc(=O)c2cc(C)cc(C)c2o1 | . | - | - | - | . | .
O=C1CCCN1CCCNC(=S)Nc1ccccc1 | - | -38 | - | - | - | -
CCOc1ccc(CN2CCN(S(=O)(=O)c3ccc(Cl)cc3)CC2)cc1 | . | - | - | - | . | .
COC(=O)CCN(c1ccccc1)C(CNS(=O)(=O)c1ccccc1)c1ccccc1 (configuration not stated) | . | - | - | - | . | .
O=C(NCc1ccccc1)c1onc(CSc2ccccc2)c1C(=O)NCC1CC1 | - | -50.7 | 45.7 | - | - | -
COc1ccc(Nc2nc3ccccc3s2)cc1 | - | -38 | - | - | - | -
O=C(Nc1ccc(Br)cc1F)c1cc(S(=O)(=O)NC2CCCCC2)ccc1F | . | - | - | - | . | .
CCOC(=O)CN1C(=O)C(O)(CC(=O)c2cc(OC)ccc2OC)c2ccccc21 (configuration not stated) | . | - | - | - | . | .
Cc1ccc(S(=O)(=O)N2CCC(C(=O)NCCc3ccccn3)CC2)cc1 | - | -57.6 | - | - | - | -
Cc1ccccc1-c1ccnc2c(-c3ccc(F)cc3)c(C)nn12 | . | - | - | - | . | .
COc1ccc(NC(=O)CS(=O)(=O)c2cn(CC(=O)N(C(C)C)C(C)C)c3ccccc23)c(OC)c1 | - | - | - | - | - | -
CCN(CC)CCCCN1c2ccccc2Sc2ccccc21 | - | - | 35 | - | - | .
COc1ccc(-c2cc(C(F)(F)F)c(C#N)c(SCC(=O)Nc3cccc(C)c3)n2)cc1 | . | - | - | - | . | .
CC(C)(C)c1ccc(S(=O)(=O)NCCc2ccncc2)cc1 | - | -95.4 | - | - | - | -
COc1ccccc1N/C(=N/c1nc(C)cc(C)n1)NC(C)=O | - | - | - | - | - | -
Clc1cccc(-n2ncc3c(NCCCN4CCOCC4)ncnc32)c1 | . | -77.2 | - | - | . | .
O=[N+]([O-])c1ccc(/C=C/C2=NN(c3ccccc3)C(c3ccco3)C2)o1 (configuration not stated) | - | - | 97.2 | - | - | -
CCN(CCCNC(=O)Cn1ncc2c(=O)oc3ccccc3c21)c1cccc(C)c1 | - | -36.9 | - | - | - | -
O=C(Nc1ccc(Br)cc1)Nc1nc2c(s1)CCCCCC2 | . | - | - | - | . | .
COc1ccccc1/C=C/CN1CCC(Oc2cc(C(=O)NC3CC3)ccc2OC)CC1 | - | -73.0 | - | - | - | -
COC(=O)c1ccc(CN=C(NS(=O)(=O)c2ccccc2)c2ccccc2)cc1 | - | . | . | . | - | .
COc1ccc(NCc2cc3cc4c(cc3n(CC(=O)Nc3ccc(C)cc3)c2=O)OCO4)cc1 | . | - | 57.4 | - | . | .
Cc1ccc(N(CC(=O)NCCSc2ccccc2)S(=O)(=O)c2ccc(F)cc2)cc1 | . | -31.3 | - | - | . | .
